# Bioassay records (PubChem)
# Most compounds without a hit are left out; they make up all but 7.3% or so of the library.
# p53 reactivator: re-activators of mutant p53; actives 0.063% (n = 320,000); H1299 p53-A138V BP100-luciferase reporter, luminescence, 24 h; AID 504706; Potency, µM (top dose mostly 92.2 µM), for inactives: top-dose activity change, positive = activation, usual class: activators; note: % of control where 0% means no effect; nearly all actives have a fitted effect of over 45% in size
#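 H1299 (p53-null), stable ts p53-A138V + BP100-Luc; 1000 cells/well, Opti-MEM/10% FBS; cpd 4 pt, 1:5; 24 h, 37 deg C, 5% CO2; detection reagent 10 min RT; luminescence.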
# NPC1 promoter act: activators of NPC1 promoter. Huh7 NPC1 promoter luciferase reporter, 24 h. Potency, µM (series often up to 9.22 µM), inactives show at the top dose activation, most hits filed as activators. actives 2.4% (n = 320,000). AID 485313; note: % of control where 0% means no effect; nearly all actives have a fitted effect of over 60% in size
#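 Luciferase expression driven by the NPC1 promoter was measured in stably transfected Huh7 cells after a 24 h compound incubation, using a luciferase reagent and a luminescence read.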
# ELG1 genotoxic: induces genotoxicity in HEK293T cells with luciferase-tagged ELG1. HEK293T ELG1-luciferase reporter, luminescence, 16 h. Potency, µM (top dose mostly 46 µM), without a hit: at the highest dose activity change, positive = activation, most hits filed as activators. actives 1.3% (n = 330,000). AID 504466; note: % of control where 0% means no effect; nearly all actives have a fitted effect of over 60% in size
#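 Genotoxic stress is detected as increased luminescence from luciferase-tagged ELG1 in HEK293T cells, measured with ONE-Glo after a 16 hr treatment at 37 °C.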
# Rab9 promoter act: Rab9 promoter activation; Huh7 Rab9 promoter-luciferase reporter, luminescence, 24 h; Potency, µM (series often up to 9.22 µM), inactives show top-dose activation, negative = inhibition, most hits filed as activators; actives 2.8% (n = 320,000); AID 485297; note: % of control where 0% means no effect; nearly all actives have a fitted effect of over 60% in size
#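 Steps: seed 1500 Huh7 Rab9-luc cells per well, rest 2 h at 37 °C; add compound in DMSO; incubate 24 h; add luciferase reagent, 10 min ambient; read luminescence.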
# SMN2 splice enh: SMN2 splice variant enhancement; HEK293 SMN2-luciferase splicing reporter, luminescence, 30-36 h; Potency, µM (doses to about 46.1 µM), without a hit: top-dose activity change, positive = activation, actives largely listed as activators; actives 2.8% (n = 210,000); note: % of control where 0% means no effect; nearly all actives have a fitted effect of over 55% in size
#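 HEK293 cells carry an SMN2 […]–luciferase reporter in which exon 7 inclusion puts luciferase in frame. Cells were plated 10-12 h before compound addition, then incubated 30-36 h at 37C. ONE-Glo luminescence was read; sodium butyrate at 4.5 mM final served as control.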
# FLuc modulator: counter-screen for miR-21 project: firefly luciferase inhibitors or activators. P08659. purified FLuc, Km substrates, luminescence inhibition. Potency, µM (series often up to 57.5 µM), for the others: at the top dose activity change, negative = inhibition, hits mostly inhibitors. actives 6.9% (n = 360,000). AID 588342;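 note: plate controls were vehicle for no effect and reference inhibitor for full effect; nearly all actives have a fitted effect of over 55% in size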
# Target sequence (P08659 whole entry, looked up): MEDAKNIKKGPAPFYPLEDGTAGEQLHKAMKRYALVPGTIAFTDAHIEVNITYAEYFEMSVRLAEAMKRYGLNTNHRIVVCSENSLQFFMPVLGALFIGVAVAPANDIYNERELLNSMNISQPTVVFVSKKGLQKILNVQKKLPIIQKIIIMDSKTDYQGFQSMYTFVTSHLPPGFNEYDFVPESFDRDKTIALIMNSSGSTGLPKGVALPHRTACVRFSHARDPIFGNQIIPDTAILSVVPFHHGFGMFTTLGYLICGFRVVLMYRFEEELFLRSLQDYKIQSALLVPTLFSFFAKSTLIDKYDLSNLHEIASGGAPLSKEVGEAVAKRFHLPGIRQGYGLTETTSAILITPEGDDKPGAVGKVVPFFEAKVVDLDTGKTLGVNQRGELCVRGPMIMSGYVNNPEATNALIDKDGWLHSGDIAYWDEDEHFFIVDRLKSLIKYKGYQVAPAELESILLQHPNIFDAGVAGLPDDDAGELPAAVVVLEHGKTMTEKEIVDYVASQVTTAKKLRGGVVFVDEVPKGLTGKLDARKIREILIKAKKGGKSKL
#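 Purified P. pyralis luciferase, 10 nM final, with Km-level 10 uM D-luciferin and 10 uM ATP in 50 mM Tris acetate pH 7.5, 10 mM Mg acetate, 0.01% Tween-20, 0.05% BSA; 6-point qHTS titration about 60 µM downward; luminescence read.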
# An asterisk follows results filed as active; ? = inconclusive; / = no result given; [ ] = dose if it differs, or a comment. Calls come from the whole dose curve; as a rule, active = well fitted curve in the direction sought with a large enough effect; inconclusive = small, poorly fitted or top-dose-only effect, or another doubt; inactive = no such curve, though single readings can be large; an effect the other way counts as inactive or inconclusive. Potency is the fitted concentration of half-maximal effect.
SMILES,p53 reactivator,NPC1 promoter act,ELG1 genotoxic,Rab9 promoter act,SMN2 splice enh,FLuc modulator
Cc1ccc(C(=O)CSc2nc3ccccc3o2)cc1,29%,22%,20%,?,-29%,13µM*
O=C1c2ccccc2CCc2ccc(Br)cc21,11%,0%,5%,-2%,/,?
CCOc1cc(/C=C2\C(=O)NN(c3ccccc3)C2=O)cc([N+](=O)[O-])c1O,-2%,-2%,18%,1%,23%,17µM*
COc1ccc(CCNC(=O)c2ccc(SC)cc2OC)cc1,-6%,-9%,-6%,-1%,-6%,-11%
COc1ccc(C2(C)NC(=O)N(CC(=O)Nc3ccc(-c4nc5ccc(C)cc5s4)cc3)C2=O)cc1 (centres undefined),4%,4µM*,?,2.2µM*,7.1µM*,3.4µM*
CC(=O)c1cccc(N=Nc2c(C)[nH]c3ccccc23)c1,?,2%,6%,4%,4%,24µM*
COc1ccc2oc3ccc(OC)cc3c(=O)c2c1,6%,3.2µM*,?,2.8µM*,?,3µM*
Cc1ccc(OC(=O)c2cccc(S(=O)(=O)N3CCCC3)c2)c(-n2nc3ccccc3n2)c1,?,3.5µM*,?,4µM*,11µM*,?
COc1ccccc1C(=O)NNC(=O)c1cccc(C)c1,11%,?,?,?,/,12µM*
COc1ccc(OC)c(N/C=C/C(=O)c2ccc(OC)c(OC)c2)c1,/,2%,?,4%,/,19µM*
O=c1oc2ccccc2c(N2CCN(c3ccccc3F)CC2)c1CN1CCCC1,/,/,/,/,7%,-1%
COc1ccc2c(c1)CC(C(=O)NCCc1ccc(S(N)(=O)=O)cc1)CO2 (centres undefined),/,/,/,/,/,5%
CCc1cccc(NC(=S)N2CCC(c3ccccc3)C2)c1 (centres undefined),22%,?,14%,?,68%,24µM*
COc1ccc(S(=O)(=O)N(C)C)cc1NC(=O)c1ccc2c(c1)OCCO2,-7%,0%,1%,-6%,/,-2%
COC(=O)C(C)N1C(=O)S/C(=C/c2cc(C)n(C(C)C)c2C)C1=O (centres undefined),14%,1%,?,3.2µM*,14%,13µM*
O=C(c1ccc(CSc2nc3ccncc3n2Cc2ccccc2)cc1)N1CCCCCC1,/,/,/,/,-28%,17µM*
Fc1ccc(-c2csc(-c3cccnc3)n2)cc1F,?,?,12%,?,/,?
CC(C)(C)C(=O)Nc1sc(-c2ccccc2)cc1C(=O)O,?,4.5µM*,15%,3.2µM*,/,11µM*
CCCCN(CCCNC(=O)c1c(C)oc2nc[nH]c(=O)c12)Cc1ccccc1,/,/,/,/,-5%,-2%
NCCC[C@@H](CC(=O)N[C@@H]1CCCC[C@H]1C(=O)N[C@H](CC(=O)N[C@@H](CCC(=O)O)CC(=O)O)Cc1ccccc1)NC(=O)C[C@H](Cc1c[nH]c2ccccc12)NC(=O)[C@@H]1CCCC[C@H]1N,/,/,/,/,1%,/
COc1cc(NC(=O)c2ccc(Cl)cc2)c2ncccc2c1,-2%,6%,1%,-5%,/,?
CCN(CC(=O)Nc1c(F)cccc1F)C(=O)/C=C/c1ccc2ccccc2n1,0%,7%,5%,-2%,/,2%
COCCN(C(=O)Cc1cccs1)C(C(=O)NC1CCCC1)c1cc(OC)c(OC)c(OC)c1 (centres undefined),6%,?,?,?,/,4.8µM*
Cc1ccccc1C(=O)Nc1ccc2c(c1)nc(CCNC(=O)c1ccco1)n2C,8%,10%,-3%,9%,/,?
c1ccn2cc(CSc3nnc4ccccn34)nc2c1,?,3.5µM*,10µM*,1µM*,17%,13µM*
SMILES,p53 reactivator,NPC1 promoter act,ELG1 genotoxic,Rab9 promoter act,SMN2 splice enh,FLuc modulator
CCc1ccc(C(=O)NNC(=O)CN2C(=O)NC(CC)(c3ccccc3)C2=O)cc1 (centres undefined),13%,5%,1%,-1%,/,17µM*
CCOc1cc(/C=C2/SC(=S)NC2=O)ccc1OC(=O)c1ccco1,-4%,4%,0%,13%,-4%,24µM*
CCn1c(C)cc(/C=C2/SC(=O)N(C(C)C(=O)OC)C2=O)c1C (centres undefined),12%,3.2µM*,?,4µM*,/,6µM*
COc1ccc2[nH]c(-c3cccc(F)c3)cc(=O)c2c1,?,22%,13µM*,-6%,11µM*,15µM*
CC(C)(C)C(=O)Nc1ccccc1C(=O)OCC(=O)c1ccc2c(c1)OCCO2,?,-3%,-1%,3%,-29%,6.7µM*
O=C(Cn1cnc2ccccc21)Nc1ccc2c(c1)OCCCO2,?,-9%,3%,-16%,/,?
Cc1oc(-c2ccccc2)cc1C(=O)Nc1cccc(/C=C/C(=O)O)c1,1%,-1%,1%,-1%,3%,15µM*
COC(=O)c1ccc(Cl)cc1NC(=O)N(C)CCc1c(C)nn(C)c1C,/,/,/,/,/,-9%
CC1CCN(c2ccc(-c3cccc(NS(=O)(=O)c4cccs4)c3)nn2)CC1,/,/,/,/,/,0.48µM*
COc1ccc(/C=C/C(=O)Nc2ccc(N3CCOCC3)cc2)cc1,6%,1%,-1%,-3%,-29%,-15%
O=C(c1cc(C(F)(F)F)cc(C(F)(F)F)c1)N1CCC[C@@]2(CCN(c3ccncc3)C2)C1,/,/,/,/,-14%,/
CC(C)C(=O)N/N=C/c1ccc(OCc2ccccc2)cc1,5%,2%,4%,1%,-6%,-14%
COc1ccc2c(c1)OC/C(=C/c1cccs1)C2=O,?,?,12µM*,?,/,0.43µM*
O=C(OCC(=O)N1CCc2ccccc2C1)c1cccnc1Cl,6%,27%,?,?,3%,15µM*
COc1ccc(-n2cc(CNCCN3CCOC3=O)c(-c3ccccc3Cl)n2)cc1,-7%,-3%,0%,1%,/,17µM*
CN(C)S(=O)(=O)c1ccc(NC(=O)c2ccc(Br)o2)cc1,2%,11%,13%,15%,-5%,?
S=C(c1ccc(-c2ccc(Cl)cc2Cl)o1)N1CCCCC1,?,?,?,2.8µM*,13µM*,4.8µM*
C=CCCCCCCC=C,/,/,/,/,0%,/
COCCCNC(=S)N/N=C/c1cccc(OC)c1O,4%,10%,-3%,-26%,/,9.5µM*
O=C(O)c1cccc(Nc2nc(N3CCOCC3)nc(N3CCOCC3)n2)c1,-10%,-5%,-6%,-8%,23%,3%
Cc1cc(C)c2c(N)c(C(=O)Nc3nccs3)sc2n1,5%,?,0.33µM*,1µM*,?,0.34µM*
CN1C(=O)CSc2ccc(NC(=O)N3CCc4ccccc43)cc21,-12%,-4%,-1%,-11%,/,2%
COc1ccccc1C(=O)O/N=C(\N)c1ccccn1,-4%,1.4µM*,?,1.3µM*,/,11µM*
